Data as given in the supplement of paper PMC12494721.
Counter-ions that a name gives are not always drawn.

How the values were obtained:
Conditions in all cases: incubation time: 27 h, anaerobic, 37 °C;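 for the amine columns active = adjusted P below 0.05 in both replicates with a change the same way and a mean fold change under 0.8 or over 1.25; inactive = the rest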
[1] = system: Clostridium sporogenes DSM 1664; experiment: growth (OD595) fold change vs plate DMSO controls (fold change (ratio)); higher = more growth
In short: (§1)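 Growth is the fold change relative to the median of plate DMSO controls. Readings came from anaerobic mGAM cultures in 96-well plates grown for 27 h at 37 °C and read at 595 nm. They were blank-subtracted, corrected for compound background with 20 µM compound solutions in water, and converted to OD with a calibration factor of 5. Values are means of 2 biological replicates, and fold changes above 1.5 were set to NA.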

[2] = system: Escherichia coli IAI1; experiment: as above
In short: as §1

[3] = system: Klebsiella aerogenes DSM 30053; experiment: as above
In short: as §1

[4] = system: Ruminococcus gnavus DSM 108212; experiment: as above
In short: as §1

[5] = system: Klebsiella aerogenes DSM 30053; experiment: fold change of Histamine concentration vs plate DMSO controls (fold change (ratio)); higher = more amine produced, active = hit call of the paper (significant change in both replicates, either direction)
In short: (§2)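 In 80 µL wells, cultures of four gut bacterial strains in mGAM started at OD 0.1 before a 1:1 dilution and grew anaerobically at 37 °C for 27 h. Compounds were added to 20 µM final, except sweeteners at 50 µM final. After extraction of whole cultures with cold acetonitrile/methanol plus 0.1% formic acid and centrifugation, amines were measured by LC–triple-quadrupole MS in dynamic MRM mode against external calibration curves, with within-batch drift correction. Values give fold change over DMSO controls on the same plate, averaged across 2 biological replicates.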

[6] = system: Clostridium sporogenes DSM 1664; experiment: fold change of Tryptamine concentration vs plate DMSO controls (fold change (ratio)); higher = more amine produced, active = hit call of the paper (significant change in both replicates, either direction)
In short: as §2

[7] = system: Ruminococcus gnavus DSM 108212; experiment: as above
In short: as §2

[8] = system: Escherichia coli IAI1; experiment: fold change of Putrescine concentration vs plate DMSO controls (fold change (ratio)); higher = more amine produced, active = hit call of the paper (significant change in both replicates, either direction)
In short: as §2

[9] = system: Klebsiella aerogenes DSM 30053; experiment: as above
In short: as §2

[10] = system: Escherichia coli IAI1; experiment: fold change of Cadaverine concentration vs plate DMSO controls (fold change (ratio)); higher = more amine produced, active = hit call of the paper (significant change in both replicates, either direction)
In short: as §2

[11] = system: Klebsiella aerogenes DSM 30053; experiment: as above
In short: as §2

[12] = system: Ruminococcus gnavus DSM 108212; experiment: fold change of 2-Phenylethylamine concentration vs plate DMSO controls (fold change (ratio)); higher = more amine produced, active = hit call of the paper (significant change in both replicates, either direction)
In short: as §2

Structure (SMILES)	growth [1]	growth [2]	growth [3]	growth [4]	fold change of Histamine concentration [5]	fold change of Tryptamine concentration [6]	fold change of Tryptamine concentration [7]	fold change of Putrescine concentration [8]	fold change of Putrescine concentration [9]	fold change of Cadaverine concentration [10]	fold change of Cadaverine concentration [11]	fold change of 2-Phenylethylamine concentration [12]
O=C(O)CCNC(=O)c1ccc(/N=N/c2ccc(O)c(C(=O)O)c2)cc1 [Balsalazide disodium salt] (20 µM)	1	1	1.02	0.934	0.892 (inactive)	0.993 (inactive)	1.21 (inactive)	0.893 (inactive)	1.01 (inactive)	0.963 (inactive)	1.11 (inactive)	1.51 (active)
CCOc1ccc(NC(=O)CC(C)O)cc1 (stereo not drawn) [Bucetin] (20 µM)	0.973	0.985	0.995	1.07	0.984 (inactive)	0.999 (inactive)	0.95 (inactive)	0.997 (inactive)	1.01 (inactive)	0.977 (inactive)	0.993 (inactive)	0.936 (inactive)
CN(Cc1cnc2nc(N)nc(N)c2n1)c1ccc(C(=O)N[C@@H](CCC(=O)O)C(=O)O)cc1 [Amethopterin] (20 µM)	1.08	1.02	1.09	1.42	0.922 (inactive)	0.975 (inactive)	0.892 (inactive)	1 (inactive)	1 (inactive)	1 (inactive)	1.02 (inactive)	0.832 (inactive)
CCOC(=O)C(C)(C)Oc1ccc(Cl)cc1 [Clofibrate] (20 µM)	1.24	1.23	1.03	0.977	1.07 (inactive)	1.04 (inactive)	1 (inactive)	1.18 (inactive)	1.03 (inactive)	0.919 (inactive)	0.996 (inactive)	0.97 (inactive)
Cc1cc(=O)oc2cc(O)ccc12 [Hymecromone] (20 µM)	1.23	1.04	0.98	1.02	1.04 (inactive)	1.06 (inactive)	0.953 (inactive)	1 (inactive)	1.01 (inactive)	0.999 (inactive)	0.994 (inactive)	0.95 (inactive)
CCOC(=O)CC(=O)N1CCSC1COc1ccccc1OC (stereo not drawn) [Moguisteine] (20 µM)	0.961	0.997	1.02	0.951	1.02 (inactive)	1.06 (inactive)	0.978 (inactive)	0.997 (inactive)	1.01 (inactive)	1 (inactive)	0.987 (inactive)	0.994 (inactive)
Cn1c(=O)c2c(ncn2CC2OCCO2)n(C)c1=O [Doxofylline] (20 µM)	1.05	0.975	0.973	1.18	1.08 (inactive)	1.05 (inactive)	1.06 (inactive)	0.999 (inactive)	1.01 (inactive)	1 (inactive)	0.993 (inactive)	1.1 (inactive)
Cc1cc2c(cc1S(N)(=O)=O)S(=O)(=O)CCC2 [Meticrane] (20 µM)	0.974	1.03	1.02	1.24	1.05 (inactive)	1.01 (inactive)	0.986 (inactive)	0.983 (inactive)	1.01 (inactive)	1.02 (inactive)	0.986 (inactive)	1 (inactive)
CC(C)CN(C[C@@H](O)[C@H](Cc1ccccc1)NC(=O)O[C@H]1CCOC1)S(=O)(=O)c1ccc(N)cc1 [Amprenavir] (20 µM)	1.1	1.05	0.974	0.947	0.92 (inactive)	0.952 (inactive)	1.07 (inactive)	1.14 (inactive)	1.01 (inactive)	0.952 (inactive)	1.03 (inactive)	1.08 (inactive)
O=c1oc2ccccc2c(O)c1Cc1c(O)c2ccccc2oc1=O [Dicumarol] (20 µM)	0.886	0.961	1.04	0.883	1 (inactive)	0.989 (inactive)	0.949 (inactive)	0.993 (inactive)	1 (inactive)	1.01 (inactive)	1.01 (inactive)	1.02 (inactive)
CC(=O)[C@H]1CC[C@H]2[C@@H]3CCC4=CC(=O)CC[C@]4(C)[C@H]3CC[C@]12C [Progesterone] (20 µM)	1.08	1.02	1.05	0.651	0.893 (inactive)	1.04 (inactive)	0.981 (inactive)	1.07 (inactive)	0.961 (inactive)	1.03 (inactive)	1.02 (inactive)	0.95 (inactive)
CC(=O)O[C@]1(C(C)=O)CC[C@H]2[C@@H]3C=C(Cl)C4=CC(=O)[C@@H]5C[C@@H]5[C@]4(C)[C@H]3CC[C@@]21C [Cyproterone acetate] (20 µM)	1.17	0.908	0.894	0.639	0.982 (inactive)	0.986 (inactive)	0.938 (inactive)	1.02 (inactive)	1 (inactive)	0.999 (inactive)	0.996 (inactive)	0.927 (inactive)
N=C(N)c1ccc(OCCCCCOc2ccc(C(=N)N)cc2)cc1 [Pentamidine isethionate] (20 µM)	1.15	1.05	0.985	1.35	0.984 (inactive)	0.79 (inactive)	0.365 (active)	0.993 (inactive)	0.914 (inactive)	0.825 (inactive)	1.01 (inactive)	0.38 (active)
CCCc1nn(C)c2c(=O)[nH]c(-c3cc(S(=O)(=O)N4CCN(C)CC4)ccc3OCC)nc12 [Sildenafil] (20 µM)	1.23	1.01	1.02	1.14	0.993 (inactive)	1.06 (inactive)	1.15 (inactive)	0.921 (inactive)	0.98 (inactive)	0.87 (inactive)	1.04 (inactive)	1.24 (inactive)
Nc1ccc(S(=O)(=O)Nc2nccs2)cc1 [Sulfathiazole] (20 µM)	0.969	0.979	1.03	0.853	1 (inactive)	0.968 (inactive)	1.03 (inactive)	0.955 (inactive)	1.02 (inactive)	1.03 (inactive)	1.01 (inactive)	1.03 (inactive)
c1cc2ccc3ccc4ccc5cccc6c(c1)c2c3c4c56 [Benzo-[g,h,i]perylene] (20 µM)	0.921	1.01	1.06	1.05	1.04 (inactive)	1.02 (inactive)	0.905 (inactive)	1.04 (inactive)	1.01 (inactive)	1 (inactive)	0.976 (inactive)	0.88 (inactive)
Oc1ncnc2[nH]ncc12 [Allopurinol] (20 µM)	1.03	0.942	0.974	1.02	1.03 (inactive)	1.04 (inactive)	1.01 (inactive)	1.09 (inactive)	1 (inactive)	1.01 (inactive)	1.01 (inactive)	1.02 (inactive)
COC(=O)C1=C(C)NC(C)=C(C(=O)OC)C1c1ccccc1[N+](=O)[O-] [Nifedipine] (20 µM)	1.07	1.12	0.991	0.883	1.05 (inactive)	1.02 (inactive)	1 (inactive)	1.05 (inactive)	1.01 (inactive)	0.955 (inactive)	1 (inactive)	0.92 (inactive)
Nc1ccc(S(=O)(=O)Nc2cnc3ccccc3n2)cc1 [Sulfaquinoxaline sodium salt] (20 µM)	1.03	1.01	0.991	0.994	1.04 (inactive)	0.987 (inactive)	0.985 (inactive)	0.911 (inactive)	1.02 (inactive)	1.01 (inactive)	0.991 (inactive)	0.981 (inactive)
CCOc1cc(CC(=O)N[C@@H](CC(C)C)c2ccccc2N2CCCCC2)ccc1C(=O)O [Repaglinide] (20 µM)	1.11	1.2	0.993	0.81	0.982 (inactive)	1.18 (inactive)	1.09 (inactive)	1.14 (inactive)	0.966 (inactive)	1.01 (inactive)	1.03 (inactive)	1.13 (inactive)
c1ccc2c(c1)ccc1ccccc12 [Phenanthrene] (20 µM)	0.976	0.992	0.975	0.96	1 (inactive)	1.02 (inactive)	1.07 (inactive)	0.992 (inactive)	0.817 (inactive)	0.904 (inactive)	1.12 (inactive)	1.09 (inactive)
CCCCCCC[N+](CC)(CC)CCCCc1ccc(Cl)cc1 [Clofilium tosylate] (20 µM)	1.2	0.984	1.07	1.26	0.897 (inactive)	1.32 (inactive)	0.792 (inactive)	1.17 (inactive)	0.968 (inactive)	0.947 (inactive)	1.03 (inactive)	0.867 (inactive)
CC(C)=C/C(C)=N/Nc1nncc2ccccc12 [Budralazine] (20 µM)	1.12	1.05	0.989	0.98	1.03 (inactive)	0.98 (inactive)	0.994 (inactive)	0.992 (inactive)	1.02 (inactive)	0.963 (inactive)	1 (inactive)	0.969 (inactive)
CC(=O)[C@@]1(O)CC[C@H]2[C@@H]3C[C@H](C)C4=CC(=O)C=C[C@]4(C)[C@@]3(F)[C@@H](O)C[C@@]21C [Fluorometholone] (20 µM)	1.02	0.986	1.01	1.14	1.05 (inactive)	1.05 (inactive)	1.08 (inactive)	0.992 (inactive)	0.968 (inactive)	0.957 (inactive)	0.983 (inactive)	1.14 (inactive)
